# Results from PubChem BioAssay (EPA / NIEHS).
# Results filed as inconclusive are left out. The source holds several records for some structures; these can differ, active in one and inactive in another. Active and inactive are the calls of the source. How the source made its calls, unless noted: active means hit-call score of the fitted dose curve at least 0.9, where 1 is the maximum; inactive means score below 0.9.
# Columns and labels:
# DIO2 (gene 1734) = assay: CCTE_GLTED_hDIO2: CCTE's human Deiodinase 2 (DIO2) Inhibition Assay, Great Lakes Toxicology and Ecology Division (GLTED) Lab (AID 2284050; active means hit-call score of the fitted dose curve at least 0.9, where 1 is the maximum)
# In short: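 Cell-free human DIO2 incubated 3 h with chemical; liberated iodide quantified by Sandell-Kolthoff absorbance. Triplicate plates; loss of signal fitted vs DMSO.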
# DIO3 (gene 1735) = assay: CCTE_GLTED_hDIO3: CCTE's human Deiodinase 3 (DIO3) Inhibition Assay, Great Lakes Toxicology and Ecology Division (GLTED) Lab (AID 2284055; active means hit-call score of the fitted dose curve at least 0.9, where 1 is the maximum;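 further: potency is for inhibition seen as loss of released iodide signal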)
# In short: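 Human DIO3 from an adenovirus expression system is incubated 3 h with test chemical. Released iodide is quantified by Sandell-Kolthoff absorbance, in triplicate plates. Loss of signal is fitted relative to DMSO.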
# [1] = CCTE_Deisenroth_AIME_384WELL_CTox_Active: Cytotoxicity Assessment (CTOX) in CCTE's 384-well Estrogen Receptor Transactivation Assay with AIME metabolic competence (metabolism positive), Deisenroth Lab (AID 2284037; active means hit-call score of the fitted dose curve at least 0.9, where 1 is the maximum;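 further: chemicals first conditioned 2 h by alginate-bound induced rat liver S9 before cells; activity means signal loss indicating cell death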)
# In short: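 VM7Luc4E2 breast cells received medium pre-incubated 2 h with chemical over alginate microspheres holding induced male Sprague Dawley rat liver S9; viability read 24 h later by protease-substrate fluorescence. Loss of signal, bidirectional fit, 0.002–200 uM.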
# [2] = CCTE_Deisenroth_AIME_384WELL_CTox_Inactive: Cytotoxicity Assessment (CTOX) in CCTE's 384-well Estrogen Receptor Transactivation Assay without AIME metabolic competence (metabolism negative), Deisenroth Lab (AID 2284039; active means hit-call score of the fitted dose curve at least 0.9, where 1 is the maximum;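 further: cell viability via live-cell protease substrate cleaved to fluorescent probe; cells exposed 24 h to medium preincubated 2 h with alginate-water beads without S9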)
# In short: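 VM7Luc4E2 human breast cells received conditioned medium from a 2 h incubation of chemical with alginate-water microspheres (no S9), then were exposed 24 h. Viability was read as protease-substrate cleavage to a fluorescent probe; loss of signal was fitted bidirectionally over 0.002–200 uM.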
# [3] = target: Estrogen receptor (Homo sapiens) (UniProt P03372); assay: CCTE_Deisenroth_AIME_384WELL_LUC_Shift: CCTE's 384-well Estrogen Receptor Transactivation Assay with AIME metabolic competence data shift (ERTA luciferase; difference in metabolism positive and negative), Deisenroth Lab (AID 2284041);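 further: shift is response with S9 minus without S9 so positive means metabolism raised ER signal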
# In short: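 Here, parent compounds undergo 2 h phase I metabolism by PB/BNF-induced rat S9 before 24 h transactivation in VM7Luc4E2 cells; the curve models S9-positive minus S9-negative response over a 10-point series.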
# [4] = target: Estrogen receptor (Homo sapiens) (UniProt P03372); assay: CCTE_Deisenroth_AIME_384WELL_LUC_Active: CCTE's 384-well Estrogen Receptor Transactivation Assay with AIME metabolic competence (ERTA luciferase; metabolism positive), Deisenroth Lab (AID 2284030; active means hit-call score of the fitted dose curve at least 0.9, where 1 is the maximum)
# In short: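 Estrogenic luciferase signal in VM7Luc4E2 cells is measured at 24 hour, after chemicals have been preconditioned 2 hours with PB/BNF-induced rat hepatic S9 in alginate. Gain of signal is fitted relative to 17beta-estradiol, across 0.002 - 200 uM.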
# [5] = target: Estrogen receptor (Homo sapiens) (UniProt P03372); assay: CCTE_Deisenroth_AIME_384WELL_LUC_Inactive: CCTE's 384-well Estrogen Receptor Transactivation Assay without AIME metabolic competence (ERTA luciferase; metabolism negative), Deisenroth Lab (AID 2284038; active means hit-call score of the fitted dose curve at least 0.9, where 1 is the maximum;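 further: hits raise estrogen receptor luciferase signal so potencies reflect agonists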)
# In short: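 Metabolism-negative mode: chemicals (10-point, 0.002–200 uM) held 2 h with alginate-water microspheres, then conditioned medium applied to VM7Luc4E2 cells for 24 h. Luciferase induction referenced to 17beta-estradiol.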
# [6] = CCTE_Shafer_MEA_dev_firing_rate_mean: CCTE's Neural Network Formation Assay for Mean Firing Rate, Shafer Lab (AID 2284031)
# In short: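 Primary rat cortical neurons on 48-well MEA plates, exposed from plating day 0 with dosing renewed on DIV 5 and 9. Mean well firing rate over active electrodes, recorded days 5, 7, 9, 12, summarised as trapezoidal AUC.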
# [7] = CCTE_Shafer_MEA_dev_active_electrodes_number: CCTE's Neural Network Formation Assay for Number of Active Electrodes, Shafer Lab (AID 2284040; active means hit-call score of the fitted dose curve at least 0.9, where 1 is the maximum;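 on AC50: potency for loss of active electrodes versus DMSO so lower counts are hits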)
# In short: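 Primary rat cortical neurons on 16-electrode MEA wells, exposed from day 0 through day 12 with compound renewed at DIV 5 and 9 feeds. Active electrodes (mean firing ≥5 spikes/min) counted at DIV 5, 7, 9, 12; trapezoidal AUC across days, loss-of-signal versus DMSO.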
# [8] = CCTE_Shafer_MEA_dev_burst_rate: CCTE's Neural Network Formation Assay for Burst Rate, Shafer Lab (AID 2284042)
# In short: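 Rat primary cortical cultures on PEI/laminin MEA; compound from plating, re-dosed at DIV 5, 9 media change. Single-electrode bursts/recording length, well mean of active electrodes; AUC over DIV 5–12 recordings; loss-of-signal vs DMSO.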
# [9] = CCTE_Shafer_MEA_dev_interburst_interval_mean: CCTE's Neural Network Formation Assay for Mean Interburst Interval, Shafer Lab (AID 2284046);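 further: well-mean interburst interval of bursting electrodes as AUC over four recording days; curve fitted for decrease in interburst interval relative to DMSO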
# In short: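 Rat cortical neurons, 1.5 x 10^5 cells/well, 48-well MEA; compound from day 0 through DIV 12, media and treatment renewed DIV 5/9. Recordings DIV 5, 7, 9, 12; well-mean interburst interval → trapezoidal AUC, loss direction vs DMSO.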
# [10] = CCTE_Shafer_MEA_dev_inter_network_spike_interval_mean: CCTE's Neural Network Formation Assay for Mean Inter-network Spike Interval, Shafer Lab (AID 2284047)
# In short: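 Primary rat cortical neurons on PEI-coated 48-well MEAs (16 electrodes/well) were exposed from plating day 0 to DIV 12, with dosing renewed at DIV 5 and 9. Recordings at DIV 5, 7, 9, 12 were collapsed by trapezoidal AUC, loss-of-signal fit vs DMSO.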
# [11] = CCTE_Shafer_MEA_dev_network_spike_number: CCTE's Neural Network Formation Assay for Number of Network Spikes, Shafer Lab (AID 2284048);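 further: synchronized bursts across electrodes counted on days 5 7 9 12 and integrated as AUC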;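 on AC50: fit as a loss of signal meaning fewer network spikes than DMSO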
# In short: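 Primary rat cortical neurons were seeded at 1.5 x 10^5 cells/well on PEI-coated 16-electrode MEA wells with laminin, exposed from plating day 0, compound renewed at DIV 5 and 9. Network spikes were recorded on days 5, 7, 9, 12 and summarized as trapezoidal AUC versus DMSO.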
# [12] = CCTE_Shafer_MEA_dev_network_spike_peak: CCTE's Neural Network Formation Assay for Mean Number of Electrodes in Network Spike, Shafer Lab (AID 2284049);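 on AC50: fitted for loss of signal meaning fewer electrodes in network spikes than DMSO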
# In short: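 Continuous 12-day exposure of rat cortical cultures, starting at plating, on MEA plates. Endpoint: electrodes participating in network-spike peaks, AUC across DIV 5–12, DMSO as negative control.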
# [13] = CCTE_Shafer_MEA_dev_spike_duration_mean: CCTE's Neural Network Formation Assay for Mean Spike Duration, Shafer Lab (AID 2284051);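 further: mean network spike duration pooled as area under curve over DIV 5 to 12 recordings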;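 on AC50: potency for a decrease in mean network spike duration versus DMSO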
# In short: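 Rat cortical primary cultures, 48-well MEA (16 electrodes/well); compound from plating, renewed DIV 5, 9. Network spike duration (AxIS adaptive detector) recorded DIV 5/7/9/12, combined as trapezoidal AUC; loss direction vs DMSO.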
# [14] = CCTE_Shafer_MEA_dev_per_network_spike_spike_number_mean: CCTE's Neural Network Formation Assay for Mean Number of Spikes in a Network Spike, Shafer Lab (AID 2284053)
# In short: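 Rat cortical primary cultures on 48-well MEA; compound from day 0, re-dosed with full media change DIV 5, 9. Recorded DIV 5, 7, 9, 12; spikes in 0.05 s window at network-spike peak ÷ total network spikes; AUC; loss vs DMSO.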
# [15] = CCTE_Shafer_MEA_dev_per_network_spike_spike_percent: CCTE's Neural Network Formation Assay for Percent of Spikes in a Network Spike, Shafer Lab (AID 2284054)
# In short: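 Primary rat cortical neurons on 16-electrode MEA wells (PEI-coated, laminin at plating), exposed from day 0 with renewal at DIV 5 and 9; spikes within 0.05 s of network-spike peaks over total spikes, AUC across days 5, 7, 9, 12.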
# [16] = CCTE_Shafer_MEA_dev_LDH: CCTE's Lactate Dehydrogenase Assay for Cytotoxicity in the Neural Network Formation Assay, Shafer Lab (AID 2284068; active means hit-call score of the fitted dose curve at least 0.9, where 1 is the maximum;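 further: exposure for twelve days from plating with re-dosing on DIV 5 and 9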)
# In short: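 Rat cortical primary neurons, MEA culture; dosing day 0–12, full medium plus compound exchange DIV 5, 9. Read-out: LDH enzyme activity, spectrophotometric. DMSO = negative control/baseline; signal loss → cytotoxicity.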
# [17] = UKN5_HCS_SBAD2_cell_viability: Viability Assessment in the University of Konstanz (UKN) Leist Lab Neurite Outgrowth Assay in human iPSC-derived immature Dorsal Root Ganglia Neurons (UKN5) (AID 2284056)
# In short: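 iPSC-derived immature peripheral neurons (SBAD2) seeded on Matrigel with CHIR99021, SU5402 and DAPT, dosed 1 h later for 24 h. Viability from Hoechst H-33342 and calcein-AM live staining, high-content imaging; bidirectional fit versus DMSO.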
# Chain of Estrogen receptor (Homo sapiens) (P03372 whole entry, looked up): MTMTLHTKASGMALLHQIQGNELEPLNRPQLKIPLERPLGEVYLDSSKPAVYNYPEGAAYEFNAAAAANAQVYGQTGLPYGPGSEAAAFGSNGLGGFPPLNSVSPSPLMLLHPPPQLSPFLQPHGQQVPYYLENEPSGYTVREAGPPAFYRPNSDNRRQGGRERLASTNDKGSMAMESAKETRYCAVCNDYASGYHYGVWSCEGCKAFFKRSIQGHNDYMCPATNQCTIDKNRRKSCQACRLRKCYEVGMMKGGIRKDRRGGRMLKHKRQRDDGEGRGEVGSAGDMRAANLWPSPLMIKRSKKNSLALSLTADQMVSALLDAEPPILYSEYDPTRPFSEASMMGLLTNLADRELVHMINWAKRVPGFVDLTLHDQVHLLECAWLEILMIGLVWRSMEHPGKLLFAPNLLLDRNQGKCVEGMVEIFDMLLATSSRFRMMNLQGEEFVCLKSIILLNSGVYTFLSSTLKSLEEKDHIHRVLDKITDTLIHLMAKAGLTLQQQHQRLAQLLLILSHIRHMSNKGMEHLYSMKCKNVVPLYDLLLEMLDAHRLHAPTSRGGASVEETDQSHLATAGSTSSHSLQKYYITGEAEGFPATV
smiles,measurement,setting,value
COc1cc(C(C)C)c2c(c1)S(=O)(=O)N(COc1cc(=O)n3cccc(OCCN4CCCCC4)c3n1)C2=O,AC50,DIO2 (gene 1734),11.7 µM (active)
same,AC50,DIO3 (gene 1735),4.67 µM (active)
CCCCCCCCCCCCCCCCOS(=O)(=O)O,AC50,DIO2 (gene 1734),28.9 µM (active)
same,AC50,DIO3 (gene 1735),6.12 µM (active)
C=CCc1cc(S(=O)(=O)c2ccc(O)c(CC=C)c2)ccc1O,AC50,[1],169 µM (active)
same,outcome,[2],inactive
same,outcome,[3],inactive
same,AC50,DIO2 (gene 1734),120 µM (active)
same,AC50,DIO3 (gene 1735),62.5 µM (active)
CCCCC(CC)C(=O)OCCOCCOCCOC(=O)C(CC)CCCC (configuration not stated),outcome,[4],inactive
same,outcome,[5],inactive
same,outcome,[3],inactive
CC[C@H](C)C(=O)O[C@H]1C[C@H](O)C=C2C=C[C@H](C)[C@H](CC[C@@H](O)C[C@@H](O)CC(=O)O)[C@H]21,outcome,[6],inactive
same,AC50,[7],2.28 µM (active)
same,outcome,[8],inactive
same,outcome,[9],inactive
same,outcome,[10],inactive
same,AC50,[11],0.143 µM (active)
same,AC50,[12],3.06 µM (active)
same,AC50,[13],0.037 µM (active)
same,outcome,[14],inactive
same,AC50,[15],1.88 µM (active)
NC(=O)NN=Cc1ccc([N+](=O)[O-])o1,AC50,[1],116 µM (active)
same,AC50,[2],108 µM (active)
same,outcome,[3],inactive
c1ccc2cc3ccccc3cc2c1,outcome,[6],inactive
same,outcome,[7],inactive
same,outcome,[8],inactive
same,outcome,[9],inactive
same,outcome,[10],inactive
same,outcome,[11],inactive
same,outcome,[12],inactive
same,outcome,[13],inactive
same,outcome,[14],inactive
same,AC50,[15],0.218 µM (active)
same,outcome,[15],inactive
same,outcome,[16],inactive
NCC(F)(F)C(F)(F)C(F)(F)C(F)(F)F,outcome,[6],inactive
same,outcome,[7],inactive
same,outcome,[8],inactive
same,outcome,[9],inactive
same,outcome,[10],inactive
same,outcome,[11],inactive
same,outcome,[12],inactive
same,outcome,[13],inactive
same,outcome,[14],inactive
same,outcome,[15],inactive
NC(=O)N1c2ccccc2C=Cc2ccccc21,outcome,[6],inactive
same,outcome,[7],inactive
same,outcome,[8],inactive
same,outcome,[9],inactive
same,outcome,[10],inactive
same,outcome,[11],inactive
same,outcome,[12],inactive
same,outcome,[13],inactive
same,outcome,[14],inactive
same,outcome,[15],inactive
same,outcome,[17],inactive
same,outcome,[16],inactive
C[C@]12C=CC(=O)C=C1CC[C@H]1[C@@H]3C[C@@H](O)[C@](O)(C(=O)CO)[C@@]3(C)C[C@H](O)[C@@]12F,outcome,[6],inactive
same,outcome,[7],inactive
same,outcome,[8],inactive
same,outcome,[9],inactive
same,outcome,[10],inactive
same,outcome,[11],inactive
same,AC50,[12],0.116 µM (active)
same,outcome,[13],inactive
same,outcome,[14],inactive
same,AC50,[15],0.57 µM (active)
same,outcome,[16],inactive
OC(O)(C(F)C(O)(O)C(F)(F)F)C(F)(F)F,outcome,[6],inactive
same,AC50,[7],3.9 µM (active)
same,outcome,[7],inactive
same,outcome,[8],inactive
same,outcome,[9],inactive
same,outcome,[10],inactive
same,outcome,[11],inactive
same,outcome,[12],inactive
same,outcome,[13],inactive
same,outcome,[14],inactive
same,outcome,[15],inactive
same,outcome,[16],inactive
